Assay results as given in the supplement of paper PMC6089552.
Screen size: about 3,200 compounds; about 300 (9.4%) showed activity. This is one part of a sample in which actives are shown more often than they occur.

Tested on: A673/TR/shEF
Assay: cell viability (LOESS-normalised, relative to median of negative controls) (log2 ratio); higher = more viable cells (less compound effect), active = hit call of the paper (over 3 MAD below the median)
Details: treatment time: 72 h
Procedure, shortened: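 Viability of A673/TR/shEF Ewing sarcoma cells was determined by CellTiter-Glo luminescence. The cells, at 1,500 per well in 384-well plates, were grown with or without doxycycline from 24 h before compound addition to switch on EWS-FLI1 shRNA knockdown, then exposed for three days to library compounds at two or more concentrations or to DMSO controls. Signals were LOESS-corrected plate by plate, normalised to the negative-control median and log2-transformed.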

[1] = 0.25 µM, library screen: screen1, EWS-FLI1 expression: high (no doxycycline)
[2] = 0.25 µM, library screen: screen1, EWS-FLI1 expression: low (doxycycline-induced shRNA knockdown)
[3] = 2.5 µM, library screen: screen1, EWS-FLI1 expression: high (no doxycycline)
[4] = 2.5 µM, library screen: screen1, EWS-FLI1 expression: low (doxycycline-induced shRNA knockdown)
[5] = 0.25 µM, library screen: screen2, EWS-FLI1 expression: high (no doxycycline)
[6] = 0.25 µM, library screen: screen2, EWS-FLI1 expression: low (doxycycline-induced shRNA knockdown)
[7] = 2.5 µM, library screen: screen2, EWS-FLI1 expression: high (no doxycycline)
[8] = 2.5 µM, library screen: screen2, EWS-FLI1 expression: low (doxycycline-induced shRNA knockdown)
[9] = 0.103 µM, library screen: screen3, EWS-FLI1 expression: high (no doxycycline)
[10] = 0.103 µM, library screen: screen3, EWS-FLI1 expression: low (doxycycline-induced shRNA knockdown)
[11] = 0.308 µM, library screen: screen3, EWS-FLI1 expression: high (no doxycycline)
[12] = 0.308 µM, library screen: screen3, EWS-FLI1 expression: low (doxycycline-induced shRNA knockdown)
[13] = 0.926 µM, library screen: screen3, EWS-FLI1 expression: high (no doxycycline)
[14] = 0.926 µM, library screen: screen3, EWS-FLI1 expression: low (doxycycline-induced shRNA knockdown)
[15] = 2.8 µM, library screen: screen3, EWS-FLI1 expression: high (no doxycycline)
[16] = 2.8 µM, library screen: screen3, EWS-FLI1 expression: low (doxycycline-induced shRNA knockdown)
[17] = 8.3 µM, library screen: screen3, EWS-FLI1 expression: high (no doxycycline)
[18] = 8.3 µM, library screen: screen3, EWS-FLI1 expression: low (doxycycline-induced shRNA knockdown)
[19] = 25 µM, library screen: screen3, EWS-FLI1 expression: high (no doxycycline)
[20] = 25 µM, library screen: screen3, EWS-FLI1 expression: low (doxycycline-induced shRNA knockdown)

Measured: cell viability (log2)

CC(=O)OCC1=C(C(=O)O)N2C(=O)[C@@H](NC(=O)CCCC(N)C(=O)O)C2SC1 (stereo partly specified)
inactive: [1] 0.128 | [2] 0.143 | [3] 0.14 | [4] -0.0301

C[N+]1(C)CCc2cc3c(cc2[C@H]1[C@@H]1OC(=O)c2c1ccc1c2OCO1)OCO3
inactive: [5] 0.123 | [6] 0.0886 | [7] 0.123 | [8] 0.104

C=CCC1(C(C)CCC)C(=O)NC(=S)NC1=O (stereo unspecified)
inactive: [1] 0.103 | [2] 0.0758 | [3] 0.146 | [4] 0.0138

C#CCOC(=O)C1=CCCN(C)C1
inactive: [5] 0.0844 | [6] 0.129 | [7] 0.0951 | [8] 0.11

CN[C@@H]1C[C@@H](c2ccc(Cl)c(Cl)c2)c2ccccc21
inactive: [5] 0.0875 | [6] 0.13 | [7] 0.173 | [8] 0.199

O=c1cccc2n1C[C@@H]1CNC[C@H]2C1
inactive: [1] 0.0148 | [2] -0.00559 | [3] 0.016 | [4] 0.0651

CN1C2CCC1CC(OC(=O)c1cc(Cl)cc(Cl)c1)C2 (stereo unspecified)
inactive: [5] 0.173 | [6] 0.0634 | [7] 0.093 | [8] -0.00531

CN1C2CCC1CC(OC(=O)C(CO)c1ccccc1)C2 (stereo unspecified)
inactive: [5] 0.252 | [6] 0.166 | [7] 0.123 | [8] 0.223

COc1cc2c(cc1OC)[C@@]13CCN4CC5=CCO[C@H]6CC(=O)N2[C@H]1[C@H]6[C@H]5C[C@H]43
inactive: [1] 0.0057 | [2] 0.0368 | [3] 0.098 | [4] -0.0757

COc1cc(OC)c2c(c1)OC(c1ccc(OC)c(OC)c1)C(O)C2 (stereo unspecified)
inactive: [1] 0.123 | [2] 0.00653 | [3] 0.0915 | [4] 0.0594

Nc1ncnc2c1ncn2C1OC2COP(O)(=S)OC2C1O (stereo unspecified)
inactive: [5] 0.0926 | [6] 0.132 | [7] 0.0861 | [8] 0.0676

C[C@]12CC[C@H]3[C@@H](CCC4=CC(=O)CC[C@@]43C)[C@@H]1CC[C@@H]2OC(=O)CCC1CCCC1
inactive: [9] -0.000785 | [10] 0.011 | [11] 0.0351 | [12] 0.0268 | [13] 0.0442 | [14] 0.0219 | [15] 0.0558 | [16] 0.00975 | [17] 0.0577 | [18] 0.0516 | [19] 0.0518 | [20] 0.0747

CC(N)Cc1ccc(O)cc1 (stereo unspecified)
inactive: [1] 0.0594 | [2] 0.0957 | [3] 0.092 | [4] 0.0198

COC[C@H]1OC(=O)c2coc3c2[C@@]1(C)C1=C(C3=O)[C@@H]2CCC(=O)[C@@]2(C)C[C@H]1OC(C)=O
active: [3] -0.356 | 25 µM, library screen: screen1, EWS-FLI1 expression: high (no doxycycline) -0.711 | 25 µM, library screen: screen1, EWS-FLI1 expression: low (doxycycline-induced shRNA knockdown) -0.309
inactive: 0.025 µM, library screen: screen1, EWS-FLI1 expression: high (no doxycycline) 0.254 | 0.025 µM, library screen: screen1, EWS-FLI1 expression: low (doxycycline-induced shRNA knockdown) 0.0235 | [1] 0.137 | [2] -0.0412 | [5] 0.179 | [6] 0.0105 | [4] -0.0837 | [7] -0.0237 | [8] 0.0148

CCCN1CCC[C@@H](c2cccc(C#N)c2)C1
inactive: [5] 0.21 | [6] 0.0529 | [7] 0.222 | [8] 0.141

CC1(C)C2C[C@@H](O)[C@]3(C)C(CC[C@@]4(C)[C@H](c5ccoc5)CC5OC543)[C@@]2(C)[C@@H](O)C[C@H]1O (stereo partly specified)
inactive: [1] 0.0938 | [2] 0.113 | [3] 0.107 | [4] 0.116

CCCN(CCC)c1c([N+](=O)[O-])cc(C(F)(F)F)cc1[N+](=O)[O-]
inactive: [1] -0.0384 | [2] 0.0507 | [3] 0.104 | [4] 0.107

CCOC(=O)NC1=C(N2CC2)C(=O)C(NC(=O)OCC)=C(N2CC2)C1=O
active: 25 µM, library screen: screen2, EWS-FLI1 expression: high (no doxycycline) -3.5 | 25 µM, library screen: screen2, EWS-FLI1 expression: low (doxycycline-induced shRNA knockdown) -0.288
inactive: 0.025 µM, library screen: screen2, EWS-FLI1 expression: high (no doxycycline) -0.0137 | 0.025 µM, library screen: screen2, EWS-FLI1 expression: low (doxycycline-induced shRNA knockdown) -0.0126 | [1] 0.102 | [2] 0.0213 | [5] 0.153 | [6] -0.00616 | [3] 0.0672 | [4] 0.107 | [7] -0.0475 | [8] 0.0995

CCC(C)[C@H]1O[C@]2(C=C[C@@H]1C)C[C@@H]1C[C@@H](C/C=C(\C)[C@@H](O[C@H]3C[C@H](OC)[C@@H](O[C@H]4C[C@H](OC)[C@@H](O)[C@H](C)O4)[C@H](C)O3)[C@@H](C)/C=C/C=C3\CO[C@@H]4[C@H](O)C(C)=C[C@@H](C(=O)O1)[C@]34O)O2.CO[C@H]1C[C@H](O[C@H]2[C@H](C)O[C@@H](O[C@@H]3/C(C)=C/C[C@@H]4C[C@@H](C[C@]5(C=C[C@H](C)[C@@H](C(C)C)O5)O4)OC(=O)[C@@H]4C=C(C)[C@@H](O)[C@H]5OC/C(=C\C=C\[C@@H]3C)[C@]54O)C[C@@H]2OC)O[C@@H](C)[C@@H]1O (stereo partly specified)
inactive: [1] 0.0422 | [2] 0.0818 | [3] 0.0639 | [4] 0.0892

Cn1cc(C2=C(c3cn(C4CCN(Cc5ccccn5)CC4)c4ccccc34)C(=O)NC2=O)c2ccccc21
inactive: [9] -0.105 | [10] -0.0101 | [11] -0.0168 | [12] 0.054 | [13] -0.0718 | [14] 0.0485 | [15] -0.024 | [16] -0.0681 | [17] 0.0419 | [18] 0.0589 | [19] -0.03 | [20] 0.0493

C=CCN1CCC23c4c5ccc(O)c4O[C@@H]2/C(=N/NC(=O)c2ccccc2)CCC3(O)[C@H]1C5 (stereo partly specified)
inactive: [5] 0.0804 | [6] 0.0684 | [7] 0.0878 | [8] 0.0887
